A number with no mark means an inactive call. Records with an inconclusive call do not appear. Entries that show only a call come without a potency. Activity calls are given as the source filed them. Calls follow the shape of the dose curve; as a rule, active = well fitted curve in the direction sought with a large enough effect in the repeat runs; inconclusive = weak or mixed curves; inactive = no such curve, though single readings can be large; an effect the other way counts as inactive or inconclusive.
Experiments:
[1] = A CellTox Green Cytotoxicity Assay to monitor cytotoxicity in HepG2 cells - 0 hour (AID 1224882); also: nearly all actives have a fitted effect of over 35% in size
In short: (§1)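 Real-time, homogeneous cytotoxicity readout: dead-cell DNA staining by CellTox Green in HepG2 monolayers, fluorescence measured at timed intervals up to 40 h of continuous compound exposure.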

[2] = A CellTox Green Cytotoxicity Assay to monitor cytotoxicity in HEK293 cells - 8 hour (AID 1224884); also: nearly all actives have a fitted effect of over 35% in size
In short: (§2)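 Cytotoxicity was tracked continuously in HEK293 cells by a DNA-binding dye excluded from viable cells. Compounds were transferred in DMSO 5 h after seeding; fluorescence was recorded at intervals up to 40 h.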

[3] = A CellTox Green Cytotoxicity Assay to monitor cytotoxicity in HEK293 cells - 16 hour (AID 1224888); also: nearly all actives have a fitted effect of over 35% in size
In short: as §2

[4] = qHTS RealTime-Glo MT Cell Viability Assay in HepG2 cells - 0 hour (AID 1224889); also: nearly all actives have a fitted effect of over 50% in size; also: potency is read from the fitted curve at half-maximal effect
In short: (§3)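 Viability was tracked continuously by NanoLuc luminescence from prosubstrate reduced by living HepG2 cells, at successive time points over 40 h of compound exposure. Cells with reagent were preincubated 5 h at 37 °C before compound addition.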

[5] = A CellTox Green Cytotoxicity Assay to monitor cytotoxicity in HepG2 cells - 8 hour (AID 1224890); also: nearly all actives have a fitted effect of over 45% in size
In short: as §1

[6] = A CellTox Green Cytotoxicity Assay to monitor cytotoxicity in HepG2 cells - 32 hour (AID 1224883); also: nearly all actives have a fitted effect of over 50% in size; also: potency is read from the fitted curve at half-maximal effect
In short: as §1

[7] = qHTS RealTime-Glo MT Cell Viability Assay in HEK293 cells - 24 hour (AID 1224886); also: nearly all actives have a fitted effect of over 50% in size; also: potency is read from the fitted curve at half-maximal effect
In short: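 Viability tracked continuously by luminescence as live cells reduce a prosubstrate for NanoLuc; HEK293 cells preincubated 5 h, compound-treated at 37 C, and read at 0, 8, 16, 24, 32 and 40 h.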

[8] = qHTS RealTime-Glo MT Cell Viability Assay in HepG2 cells - 16 hour (AID 1224885); also: nearly all actives have a fitted effect of over 50% in size
In short: as §3

[9] = qHTS RealTime-Glo MT Cell Viability Assay in HEK293 cells - 8 hour (AID 1224887); also: nearly all actives have a fitted effect of over 50% in size; also: potency is read from the fitted curve at half-maximal effect
In short: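 Nonlytic bioluminescent viability monitoring. HEK293 at 600 cells/well with reagent; 5 h settle; compound transfer by pintool; plates held at 37 C and read at set time points.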

| SMILES | Potency [1] | Potency [2] | Potency [3] | Potency [4] | Potency [5] | Potency [6] | Potency [7] | Potency [8] | Potency [9] |
| --- | --- | --- | --- | --- | --- | --- | --- | --- | --- |
| O=C(N/N=C/c1ccc([N+](=O)[O-])o1)c1ccc(O)cc1 | inactive | inactive | inactive | inactive | inactive | – | – | – | – |
| NC(=O)Cn1c(=O)cc(CCN2CCN(c3nccc4sccc34)CC2)c2ccc(F)cc21 | inactive | inactive | inactive | 13.8 µM (active) | inactive | inactive | 49 µM (active) | – | – |
| O=C(Nc1ccc([N+](=O)[O-])cc1)Nc1ccc([N+](=O)[O-])cc1 | inactive | inactive | inactive | inactive | inactive | – | – | – | – |
| CC(=O)Oc1ccc2c(c1)CC[C@@H]1[C@@H]2CC[C@]2(C)[C@@H](O)CC[C@@H]12 | inactive | inactive | inactive | inactive | inactive | – | – | inactive | – |
| CCCCC1C(=O)N(c2ccccc2)N(c2ccc(O)cc2)C1=O (stereo unspecified) | inactive | inactive | inactive | inactive | inactive | 10.7 µM (active) | – | – | – |
| Nc1ccc(S(=O)(=O)O)c(N)c1 | inactive | – | – | inactive | inactive | inactive | inactive | inactive | – |
| COc1cc2ncnc(Nc3ccc(F)c(Cl)c3)c2cc1OCCCN1CCOCC1 | inactive | inactive | inactive | – | – | 23.9 µM (active) | – | – | 10.7 µM (active) |
| O=C(CCC1CCN(Cc2ccccc2)CC1)c1ccc2c(c1)NCCCC2 | inactive | inactive | inactive | inactive | inactive | – | 9.52 µM (active) | inactive | 9.52 µM (active) |
| O=C(c1ccc(O)cc1)c1ccc(Cl)cc1 | inactive | inactive | – | inactive | inactive | inactive | 22.3 µM (active) | inactive | – |
| CN(C)C(=O)Nc1ccc(Oc2ccc(Cl)cc2)cc1 | inactive | inactive | inactive | inactive | inactive | – | – | inactive | – |
| Nc1ccc(C(=O)OCCCOC(=O)c2ccc(N)cc2)cc1 | inactive | inactive | inactive | inactive | inactive | inactive | 43.6 µM (active) | inactive | – |
| CCCCCCCCCCCC[N+](C)(C)CC(=O)[O-] | inactive | – | – | inactive | inactive | – | inactive | inactive | inactive |
| CCCCCCCCCCCC[N+](C)(C)CCCS(=O)(=O)[O-] | inactive | – | – | inactive | inactive | inactive | inactive | inactive | inactive |
| CNCCCC1c2ccccc2C=Cc2ccccc21 | inactive | inactive | inactive | – | inactive | 23.9 µM (active) | – | – | inactive |
| CC(C)(C)C(=O)O | inactive | inactive | inactive | inactive | inactive | inactive | – | inactive | – |
| CC1(C)C2=CCCC(C)(C)[C@]23CC[C@H]1C3 | inactive | inactive | inactive | 34.7 µM (active) | inactive | – | – | inactive | inactive |
| CC(=O)OCC(=O)[C@H]1CC[C@H]2[C@@H]3CCC4=CC(=O)CC[C@]4(C)[C@H]3CC[C@]12C | inactive | inactive | inactive | 3.01 µM (active) | inactive | inactive | – | inactive | – |
| CNC(=O)N(c1ccccc1)c1ccccc1 | inactive | inactive | inactive | inactive | inactive | inactive | – | inactive | inactive |
| CC(COc1ccc(C(C)(C)C)cc1)OS(=O)OCCCl (stereo unspecified) | inactive | inactive | inactive | inactive | inactive | inactive | – | inactive | inactive |
| O=C(O)c1ccccc1NCCc1ccccc1 | inactive | inactive | inactive | inactive | inactive | inactive | inactive | inactive | – |
| O=C1NCCN1 | inactive | inactive | – | inactive | inactive | inactive | – | inactive | inactive |
| CC1=C(C=O)C(C)(C)CCC1 | inactive | inactive | – | inactive | inactive | inactive | – | inactive | – |

Reference: PubChem BioAssay (Tox21)
